Measured values as given in paper PMC13494018.
Unmarked numbers belong to inactive results. No rule for the calls is given here.

B1: d8r1_design_ppi_786_dldesign_0_cycle1_af2pred (protein)
chain: SEEKEKLKKLAEKARAGAEAAKADPSKAAEYGKEAYELAKEALPESIAELFKKAVEKNPVSGLAFLAAYAKYKAES
B2: d8r1_design_ppi_1408_dldesign_0_cycle1_af2pred (protein)
chain: EESVKASILAAIERGARLLAAENPAAGVAALTVARVLTTTGGLGSAIAGAAAFAAIAAAATGARGAAIGGSVVSFTVKLVEMYK
B3: d8r1_design_ppi_257_dldesign_0_cycle1_af2pred (protein)
chain: DEKDTATAEALGAISRAIAAAKALAATGDPEEAARLAEAARAAIAEALELAKKTTPSSQAAIEVAAARARAALDAALAKQAARAAA
B4: d8r1_design_ppi_487_dldesign_0_cycle0_af2pred (protein)
chain: AAAEAAKAALAAEGERLLEEAERNLKIAKEGNGEEAAKASRNTLLNLAELTKLADEAAAADPAAGKVGAELLARLREILREIEAVNLA
B5: d8r1_design_ppi_43_dldesign_0_cycle0_af2pred (protein)
chain: MEALERASRVLAEAARLAMKNPAYAPAFAEVAAAYRETIAAYKESPEAAKEAAERLEKLAAERIAAAKAAL
B6: d8r1_design_ppi_991_dldesign_0_cycle1_af2pred (protein)
chain: AEAARTAAIAKSIAGLAKLAEKAKDDKSVVRAAATAAAAAAAKDAALGKAAAERLKAAAEATPEEAIATLKAVAAEIAAAAAA
B7: d8r1_design_ppi_1080_dldesign_0_cycle0_af2pred (protein)
chain: SMESVLKSAESLAEAARRLAAERAAEPELVLRAAENALAGGTKLGEARGPEVAKKVRERMEATLAEIRARLA
B8: d8r1_design_ppi_1423_dldesign_0_cycle0_af2pred (protein)
chain: STAEKIAKYNKFAEEAKAAAKRVAEEGEEAAKEAIETLKKLAKESDAETAETLNKLAEIAEEGGGSAALAAMQAAAVHFANKAAKLAA
B9: d8r1_design_ppi_78_dldesign_0_cycle1_af2pred (protein)
chain: SMKKEEAKKVAEEARKAAKEAEELAKKIGDAKLAQQAKNIAAGADKAAEFGSLNMVKAFLREAKKLKEEAKKKLA
B10: d8r1_design_ppi_87_dldesign_0_cycle0_af2pred (protein)
chain: MEEEFDERMRKAAEYLAKMDAALAAIKAAGDRAEAEKLLAELRKAGEEMAKELGEAGKAIKEALEAQAQAALAA
B11: d8r1_design_ppi_321_dldesign_0_cycle1_af2pred (protein)
chain: GSNFEKAYYAGEAYSYAYAAVKEAKALVKALGDAAKPLLDEAEALLKKIEEVLKNGNLEEAKKMLEEAKALLEKVKAA
B12: d8r1_design_ppi_198_dldesign_0_cycle1_af2pred (protein)
chain: AAAALQAAAAAAAARLEKLAEEAAADPRLAPAAAAARAAAAQARANPAIAAQLAANTEAFVATYRAAVEEK
B13: d8r1_design_ppi_1191_dldesign_0_cycle1_af2pred (protein)
chain: AKAELKKKAEEYEKLYNAAKAALDVALADPSFSKSAKKAIAQAQVDAAKKALEAAKAYDPSQAPYWQAKLDAAQAALDAI
B14: d8r1_design_ppi_286_dldesign_0_cycle0_af2pred (protein)
chain: SNEENAENLRLAGRAIEGVAESASAKQTADHLNNVATAAAKIDAETGKKLKAIGEEVLKTGDAKEGGEKAKKVLEEAAEKFK
B15: d8r1_design_ppi_290_dldesign_0_cycle1_af2pred (protein)
chain: SKAEAEKLKAQIEAAKAAGVAGDAATAAAAIAAITALADQAAALDPEYAAEVVNAANKAMLAVGDAREAKAAA
B16: d8r1_design_ppi_820_dldesign_0_cycle1_af2pred (protein)
chain: AAEAQALLQTFEANVEGAKMMGEASSLPALVRYHAITKTSATLAARAKELGLEEAAAQIEARGKELAAEAKAGLEKELAA
B17: d8r1_design_ppi_645_dldesign_0_cycle0_af2pred (protein)
chain: KLEEAKEKLEKGKELLKKAKEDPENAIEYAKEALKEFSEASRLAAEAAKDEEYKEEAEELLKEANKLASEATQLLAKKASEEEK
B18: d8r1_design_ppi_1323_dldesign_0_cycle1_af2pred (protein)
chain: MKASIKHLIEQAKKYAKEAKETGSDALARAAASAAAAAAVLAKEAGDKELAKEAEKVAKEIAEVAPPSIAKYAKEAAKLAAE
B19: d8r1_design_ppi_1486_dldesign_0_cycle1_af2pred (protein)
chain: MKELEEAKKEAEKAREELLKAAKEAAKVDPTVATGANNAAEGAKVLIESGSLGAARAGKAIAEAALKKAQAVLDAAQKA
B20: d8r1_design_ppi_139_dldesign_0_cycle0_af2pred (protein)
chain: EELLEKLKEKAEKVKKLAEEGAEAEELEKARKELGAALSALTRAIAEASPELAAKGREAAAEAAKAAIKAGEKAEELKKA
B21: d8r1_design_ppi_419_dldesign_0_cycle0_af2pred (protein)
chain: SELEEEARKAEEEFRAALAELEAAAAELEKLDPAAGATARRAAEGARGLLELAKKFSVKSQLNVAKSMLRGAERQLAAARARVAALK
B22: d8r1_design_ppi_790_dldesign_0_cycle1_af2pred (protein)
chain: KAEEAKALAEKAIAAAPDVDAAAEEIAAAVKLGTGEALVAAARAAAAAIRALGDPAAQARLLELAREHGSRTYAAVAAGLAIARAEAA
B23: d8r1_design_ppi_705_dldesign_0_cycle1_af2pred (protein)
chain: MSKLTQAMLHYGRALAAAVALADDPEAAGKAVSAEMAEAAKVAAAGSPEVQKQALEAGEIIVEQIKKVNPEVGAKAAEAVKTTLAKL
B24: d8r1_design_ppi_568_dldesign_0_cycle0_af2pred (protein)
chain: AGEALNLAARGLIAAGEAGDAEAAAQAAALLAKATAALAAGDEAAAKAYAAEAAAVADPEKAPEAEAVKAAAAA
B25: d8r1_design_ppi_282_dldesign_0_cycle1_af2pred (protein)
chain: STDEELAAKAAALANLNKALAIATKFDPSVLADFKKIASLILDPNKKEEAVKLLNEKAKEAEAKDPAAGAALKAAAEEAKKI
B26: d8r1_design_ppi_456_dldesign_0_cycle1_af2pred (protein)
chain: SAQAAAAEKLRALADAIAAASPAYQPAANALRAAAVVAEKSGNGASALALLDAAIAAAAKVPGGAEWAAAIRAAAAEVRAAFA
B27: d8r1_design_ppi_59_dldesign_0_cycle1_af2pred (protein)
chain: MSELSEKLIEAAIAAHRAAAELAALGAPAEAAAHRAKAAKLFGEARKLIQEGDEEKAKKALEEAEALAAAAAAAAKKARAAAAAA
B28: d8r1_design_ppi_502_dldesign_0_cycle0_af2pred (protein)
chain: SFEEEKKKADEYMTKAAELAPPELKPAVQNMRDGILKAFEVSPKSALNLAKSALRWVKKHGSEEAAKEMEKALEHLEKAAE
B29: d8r1_design_ppi_493_dldesign_0_cycle1_af2pred (protein)
chain: SDARIAGAVAIMRLGAADADAATGAALREVGAAFAVSPEAGVAKAAELAAALAAARTPAAAAAGAARLAAATALGVAIAAAGA
B30: d8r1_design_ppi_1247_dldesign_0_cycle0_af2pred (protein)
chain: SSDKENSKLIREAMKVIGETLAAARAAVAAGDLEAARAAVAEGVARLEEMAEKSKDEATRETLLRMAEALRAQGAKILA
B31: d8r1_design_ppi_679_dldesign_0_cycle1_af2pred (protein)
chain: ATAEARRAVVEEAIARITAALADRPQWAAKAAAVLERGARLGREAEAARAVAAMLEVLGYTEAAAVAAEAAERIAAL
B32: d8r1_design_ppi_750_dldesign_0_cycle1_af2pred (protein)
chain: SRLEEARAIAERAAAEAAAAGNVAEAVAIAQRGAAEVVRTLSPEPVEAKAEVLAHHAELAQAVIDALTAAE
B33: d8r1_design_ppi_536_dldesign_0_cycle0_af2pred (protein)
chain: SKDEEIAKLLLKTAEAARKDAKKALELAKELKKLGNKNQGGAIVTLLQAAVENKGAAGKSALAGAVKLAEAKAEDLLAK
B34: d8r1_design_ppi_1356_dldesign_0_cycle0_af2pred (protein)
chain: SAELIAQTARAGAVMLAAGIAGTPEAAANAAAGTSLLLKAKAESTGSEELKALAERAAAAAATLKADPAAGRAALAALRDELEKLAK
B35: d8r1_design_ppi_219_dldesign_0_cycle1_af2pred (protein)
chain: DARLERVAKVTAEAYAKVAAVAAGEKLPLARRAAALLAAGGFSPEAAAEYFAEAKAIAAEIGPEAAAIIEEAGKAV
B36: d8r1_design_ppi_305_dldesign_0_cycle1_af2pred (protein)
chain: AEEALKLLAEAAAAASPEVAALANQALALLKQAENPEAMKQAIALLNAAYLAADPAIQPLIRRALQLAMQVLAKADR
B37: d8r1_design_ppi_442_dldesign_0_cycle1_af2pred (protein)
chain: DAAAVAAIAAAAAEAAGLYVRGRAASSKDPAEAKKYYAEADALVAAMLAAGAATSPAVAAAAAAAAATVAATRAALDAIKA
B38: d8r1_design_ppi_1135_dldesign_0_cycle1_af2pred (protein)
chain: DPREQFAAAVKEAAAALPDIADQVLALGEQALAAEGQAAADAMKAFVTLVTAAAAKASPEAAKAAGIAAANAMKAVSKIEE

Target: PDL1, Q9NZQ7
Sequence (Q9NZQ7 whole entry): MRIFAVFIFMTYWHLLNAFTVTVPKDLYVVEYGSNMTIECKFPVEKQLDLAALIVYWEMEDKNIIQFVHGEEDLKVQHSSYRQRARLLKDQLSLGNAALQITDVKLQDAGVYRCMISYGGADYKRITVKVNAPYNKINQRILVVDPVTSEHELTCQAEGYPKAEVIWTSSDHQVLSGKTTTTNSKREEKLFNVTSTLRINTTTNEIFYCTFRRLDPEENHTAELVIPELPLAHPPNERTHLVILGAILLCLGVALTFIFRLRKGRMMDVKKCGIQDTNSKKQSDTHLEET

| Binder | binding in a display sort |
| --- | --- |
| B1 | not found |
| B2 | not found |
| B3 | not found |
| B4 | not found |
| B5 | not found |
| B6 | not found |
| B7 | not found |
| B8 | not found |
| B9 | not found |
| B10 | not found |
| B11 | binds (active) |
| B12 | not found |
| B13 | not found |
| B14 | not found |
| B15 | not found |
| B16 | not found |
| B17 | not found |
| B18 | not found |
| B19 | not found |

| Binder | binding in a display sort |
| --- | --- |
| B20 | not found |
| B21 | not found |
| B22 | not found |
| B23 | not found |
| B24 | not found |
| B25 | not found |
| B26 | not found |
| B27 | not found |
| B28 | not found |
| B29 | not found |
| B30 | not found |
| B31 | not found |
| B32 | not found |
| B33 | not found |
| B34 | not found |
| B35 | not found |
| B36 | not found |
| B37 | not found |
| B38 | not found |
